Common to all, as to assay: qHTS profiling for inhibitors of Plasmodium falciparum proliferation (AID 504749); further: nearly all actives have a fitted effect of over 60% in size
Common to all, as to details: P. falciparum in erythrocytes, SYBR Green DNA, 72 h; series mostly up to 12.8 µM
For orientation: qHTS replaces the single test concentration by a dilution series.

For test [1], the system named is AS120. Put shortly: (§1)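 Each compound contacts P. falciparum-infected red blood cells for 72 h at 37 C; lysis buffer (Tris, EDTA, saponin, Triton X, SYBR Green I) is added and fluorescence measured next morning; values normalized to controls.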
The subject of test [2] is CP185. The gist of the method:
as §1

Test [3] has as its system CP194. Put shortly: as §1
In test [4] the test system is CP238. Put shortly:
as §1

The test system of test [5] is CP256. Put shortly: as §1
In test [6] the test system is CP266. The gist of the method: as §1
In test [7] the test system is CP269. Put shortly:
as §1

The test system of test [8] is CP286. The gist of the method:
as §1

Test [9] relates to CP291. Put shortly: as §1
Test [10] relates to CP297. Put shortly: as §1
The test system of test [11] is CP325. The gist of the method: as §1
Test [12] deals with DIV30. Put shortly: as §1
The test system of test [13] is ECU. Put shortly:
as §1

Test [14] deals with FAB9. Put shortly: as §1
In test [15] the test system is N140. The gist of the method: as §1
Test [16] concerns PC15. The gist of the method:
as §1

Test [17] concerns PC26. Put shortly: as §1
The test system of test [18] is SC27B. The gist of the method: as §1
The subject of test [19] is TAB109. The gist of the method:
as §1

The test system of test [20] is TAB165. Put shortly: as §1

Inconclusive results are not listed. Activity calls are given as the source filed them. The call rests on the fitted dose curve; in most records, active means well fitted inhibition curve with a large enough effect; inconclusive means small, poorly fitted or top-dose-only effect; inactive means flat fitted curve, though single readings scatter.
Potency means the concentration at half of the fitted maximal effect.

In the case of `Nc1nc2ncc(CNc3ccc(C(=O)NC(CCC(=O)O)C(=O)O)cc3)nc2c(=O)[nH]1` (stereo not given), the Potency result in test [1], in test [2], in test [3], in [4], in test [5] and in test [6] was “inactive” in each case. Moreover, the Potency result in test [7], in test [8], in test [9], in test [10], in [11] and in [12] was “inactive” each time. The Potency result in [13], in test [14], in test [15], in [16], in test [17] and in test [18] was “inactive” each time. In addition, the Potency entry in test [19] and in test [20] was “inactive” each time.
Consider `COc1ccc2cc(C(C)CO)ccc2c1` (stereo not given), for which the Potency entry in test [1], in test [2], in [3], in test [4], in [5] and in test [6] was “inactive” in each case. The Potency result in test [7], in test [8], in [9], in test [10], in test [11] and in test [12] was “inactive” in each case. For the same molecule, the Potency entry in test [13], in test [14], in test [15], in test [16], in test [17] and in [18] was “inactive” each time. For the same molecule, the Potency result in test [19] and in test [20] was “inactive” throughout.
For `C/C1=C2N=C(/C=C3N=C(/C(C)=C4\[N-]C(C)(C5N=C1C(C)(CCC(=O)NCC(C)OP(=O)([O-])O[C@H]1C(O)C(n6cnc7cc(C)c(C)cc76)O[C@@H]1CO)C5CC(N)=O)C(C)(CC(N)=O)C4CCC(N)=O)C(C)(CC(N)=O)C\3CCC(N)=O)C(C)(C)C/2CCC(N)=O.[CH2-]C1OC(n2cnc3c(N)ncnc32)C(O)C1O.[Co]` (stereo not given in full), the Potency entry in [1], in [2], in test [3], in test [4], in test [5] and in test [6] was “inactive” each time. In addition, the Potency entry in test [7], in [8], in [9], in test [10], in [11] and in test [12] was “inactive” in each case. Also, the Potency entry in test [13], in [14], in test [15], in test [16], in test [17] and in test [18] was “inactive” throughout. The Potency entry in [19] and in test [20] was “inactive” in each case.
On to `C[C@]1(c2ccccc2)OC(C(=O)O)=CC1=O`, for which the Potency result in [1], in test [2], in test [3], in test [4], in test [5] and in test [6] was “inactive” each time. Moreover, the Potency result in test [7], in [8], in test [9], in test [10], in [11] and in test [12] was “inactive” each time. The Potency entry in [13], in test [14], in test [15], in test [16], in test [17] and in [18] was “inactive” throughout. Moreover, the Potency entry in test [19] and in test [20] was “inactive” throughout.
Consider `COc1cc(C2c3cc4c(cc3C(O[C@@H]3OC5COC(c6cccs6)OC5C(O)C3O)C3COC(=O)C23)OCO4)cc(OC)c1O` (stereo not given in full), for which the Potency in test [1] is 1 µM (active); in test [2] it was 2.24 µM (active); in test [3] it was 1.69 µM (active); in test [4], 2 µM (active); in test [5], 3.16 µM (active); in test [6], 4.78 µM (active). Also, the Potency is 1.69 µM (active) in test [7]; 1.26 µM (active) in test [8]; 4.26 µM (active) in test [9]; 4.78 µM (active) in [10]; 4.78 µM (active) in [11]; 2.13 µM (active) in [12]. Also, the Potency is 2.51 µM (active) in test [13]; 2.24 µM (active) in test [14]; 1 µM (active) in test [15]; 4.47 µM (active) in [16]; 3.79 µM (active) in [17]; 3.16 µM (active) in test [18]. Also, the figures for the Potency in test [19] and in test [20] were 2.24 µM (active) and 1.41 µM (active), respectively.
Take `COc1ccc(CC(N)C(=O)NC2C(CO)OC(n3cnc4c(N(C)C)ncnc43)C2O)cc1` (stereo not given): the Potency is 0.891 µM (active) in test [1]; 0.631 µM (active) in test [2]; 1.07 µM (active) in test [3]; 0.794 µM (active) in test [4]; 1 µM (active) in test [5]; 1.2 µM (active) in test [6]. Besides, the Potency in test [7] was 0.757 µM (active); in test [8] it was 0.891 µM (active); in test [9], 1.07 µM (active); in test [10], 1.2 µM (active); in [11] it was 1.07 µM (active); in test [12], 0.849 µM (active). Moreover, the Potency in test [13] was 0.891 µM (active); in test [14], 1.78 µM (active); in [15] it was 0.631 µM (active); in test [16] it was 1.26 µM (active); in test [17], 0.849 µM (active); in test [18], 1 µM (active). Also, the Potency is 0.891 µM (active) in test [19] and 0.794 µM (active) in test [20].
Regarding `CC1(C)OC2CC(=O)OC[C@@]23C1CC(=O)[C@]1(C)C3CC[C@@]2(C)C(c3ccoc3)OC(=O)C3O[C@@]321` (stereo not given in full), the Potency entry in test [1], in test [2], in test [3], in test [4], in [5] and in test [6] was “inactive” each time. In addition, the Potency entry in test [7], in [8], in test [9], in test [10], in test [11] and in test [12] was “inactive” throughout. Further, the Potency entry in test [13], in test [14], in [15], in test [16], in test [17] and in test [18] was “inactive” in each case. For the same molecule, the Potency result in test [19] and in test [20] was “inactive” in each case.
With `CNC1C(OC2C(O[C@@H]3C(O)C(O)[C@@H](N=C(N)N)C(O)C3N=C(N)N)OC(C)[C@@]2(O)CO)OC(CO)C(O)C1O` (stereo not given in full), the Potency entry in [1], in test [2], in test [3], in [4], in [5] and in test [6] was “inactive” each time. The Potency result in [7], in test [8], in test [9], in test [11], in test [12] and in [13] was “inactive” throughout. For the same molecule, the Potency result in test [14], in test [15], in test [16], in test [17], in [18] and in [19] was “inactive” throughout. Also, in test [20], the Potency result was “inactive”.
With `OCC1OC([S-])[C@H](O)C(O)C1O.[Au+]` (stereo not given in full), the Potency entry in test [1], in test [2], in test [3], in test [4], in [5] and in [6] was “inactive” throughout. Further, the Potency entry in [7], in test [8], in [9], in test [10], in test [11] and in [12] was “inactive” throughout. Further, the Potency result in [13], in [14], in test [15], in [16], in test [17] and in test [18] was “inactive” each time. Also, the Potency entry in [19] and in test [20] was “inactive” throughout.
On to `OCC1O[C@H](OC2C(CO)O[C@@](O)(CO)C2O)C(O)C(O)C1O` (stereo not given in full), for which the Potency entry in [1], in [2], in test [3], in test [4], in [5] and in test [6] was “inactive” in each case. The Potency result in test [7], in [8], in test [9], in [10], in test [11] and in test [12] was “inactive” throughout. Besides, the Potency result in test [13], in test [14], in test [15], in test [16], in test [17] and in [18] was “inactive” in each case. The Potency entry in test [19] and in test [20] was “inactive” in each case.
In the case of `COc1ccc2cc1Oc1ccc(cc1)CC1c3c(cc4c(c3Oc3cc5c(cc3OC)CCN(C)C5C2)OCO4)CCN1C` (stereo not given), the Potency in test [1] was 3.98 µM (active); in test [2], 7.94 µM (active); in test [3], 13.5 µM (active); in test [4], 7.08 µM (active); in test [5], 10 µM (active); in test [7] it was 13.5 µM (active). Further, the Potency in [8] was 3.98 µM (active); in test [9] it was 12 µM (active); in test [10], 10.7 µM (active); in [11], 12 µM (active); in [13], 8.91 µM (active); in test [15] it was 3.16 µM (active). For the same molecule, the Potency in test [17] was 12 µM (active); in [18], 7.08 µM (active); in [19] it was 7.08 µM (active); in test [20], 3.98 µM (active).

Values taken from PubChem BioAssay (NCATS).
